Laboratory results as given in the supplement of paper PMC13380429.
A number with no mark means an inactive call.

Tested on: Vero E6 infected with SARS-CoV-2
Assay: inhibition of SARS-CoV-2 cytopathic effect; higher = more antiviral protection, active = above 15
Conditions: 48 h

Row | SMILES | inhibition of SARS-CoV-2 cytopathic effect (1 nM) [%] | inhibition of SARS-CoV-2 cytopathic effect (8.33 nM) [%] | inhibition of SARS-CoV-2 cytopathic effect (100 nM) [%] | inhibition of SARS-CoV-2 cytopathic effect (833.33 nM) [%] | inhibition of SARS-CoV-2 cytopathic effect (10000 nM)
1 | COc1cc2nc(N3CCCN(C)CC3)nc(NC3CCN(Cc4ccccc4)CC3)c2cc1OC | 0.59 | 0.41 | -2.3 | 1.53 | 11.7%
2 | CNC(=O)c1ccccc1Sc1ccc2c(/C=C/c3ccccn3)n[nH]c2c1 [axitinib] | -0.21 | -0.79 | 0.55 | 2.32 | 0.23%
3 | NCCC(Oc1ccc(C(F)(F)F)cc1)c1ccccc1 (stereo not given) [norfluoxetine] | 1.01 | 2.75 | 1.92 | -0.09 | -5.55%
4 | S=C(S)N1CCCC1 [pyrrolidine-dithiocarbamate] | 2.71 | 4.55 | 4.28 | 12.7 | 24.8% (active)
5 | CC(=O)OCC(=O)[C@@]1(O)CC[C@H]2[C@@H]3CCC4=CC(=O)C=C[C@]4(C)[C@H]3[C@@H](O)C[C@@]21C [prednisolone-acetate] | 0.64 | 0.57 | -0.58 | -0.51 | 0.26%
6 | Cc1cc(O)c(C(=O)N[C@@H](C(=O)N[C@@H]2C(=O)N3C(C(=O)O)=C(CSc4nnnn4C)CS[C@H]23)c2ccc(O)cc2)cn1 [cefpiramide] | -0.65 | -0.72 | 0.85 | 2.35 | 3.6%
7 | O=c1oc2cc(O)ccc2s1 [tioxolone] | 1.22 | -2.55 | -0.43 | -1.44 | -1.5%
8 | CN(C)CCN(Cc1cccs1)c1ccccn1 [methapyrilene] | -0.83 | -2.49 | -1.39 | -3.33 | -1.68%
9 | Cc1cc(C)cc(C(=O)NOCCCCCC(=O)NO)c1 | 2.07 | -0.95 | -1.04 | -9.5 | -23.1%
10 | O=C1c2c(O)cc(O)cc2O[C@H](c2ccc(O)c(O)c2)[C@H]1O [taxifolin] | 0.69 | 1.31 | 0.66 | 0.83 | 2.25%
11 | CC[C@@H]1/C=C(\C)C[C@H](C)C[C@H](OC)[C@H]2O[C@@](O)(C(=O)C(=O)N3CCCC[C@H]3C(=O)O[C@H](/C(C)=C/[C@@H]3CC[C@@H](O)[C@H](OC)C3)[C@H](C)[C@@H](O)CC1=O)[C@H](C)C[C@@H]2OC [ascomycin] | 1.02 | 2.65 | 2.8 | 2.76 | 1.33%
12 | OCc1cc([C@@H](O)CNCCCCCCOCCOCc2c(Cl)cccc2Cl)ccc1O [vilanterol] | -1.65 | -1.28 | 0.86 | -0.19 | -2.68%
13 | O=C1C=Cc2cc(Br)ccc2C1=O [bonaphthone] | -0.83 | 0.78 | -2.18 | -1.56 | -2.53%
14 | Cc1cc(Nc2cc(CN3CCOCC3)c3nc(C)c(Cc4ccc(Cl)cc4F)n3n2)n[nH]1 | -0.17 | 1 | -1.28 | -6.68 | -11.6%
15 | N#C/C(=C\c1ccc(O)c(O)c1)C(=O)NCCCc1ccccc1 | -2.32 | -2.1 | -0.73 | 0.57 | 0.75%
16 | CCC(=O)NCC[C@@H]1CCc2ccc3c(c21)CCO3 [ramelteon] | 0.77 | -0.74 | -1.05 | 0.28 | -10.8%
